Bead autofluor – flagged as autofluorescent in microsphere protease counterscreen | actives 3.1% (n = 360,000) | compound autofluorescence counterscreen, microsphere flow cytometry; hits give high values | fluorescence intensity (test concentration not listed); in the data active = fluorescence intensity above about 16000; inconclusive = no clear call, values can overlap the other calls
Anthrax LF prot – anthrax lethal factor protease inhibition; P15917; multiplex microsphere protease cleavage assay, LF; inhibition, % at 10 µM; actives 0.12% (n = 360,000); AID 588501; note: plate controls were buffer without enzyme for full effect and enzyme alone for no effect
BoNT-F LC inh – inhibitors of Botulinum neurotoxin F light chain protease; Multiplex microsphere protease cleavage assay, flow cytometry; inhibition, % at 10 µM; actives 0.22% (n = 360,000); in the data active = inhibition above about 35%, passing the limit was not always enough; inconclusive = no clear call, values can overlap the other calls; note: plate controls were buffer without enzyme for full effect and enzyme alone for no effect
BoNT A protease – inhibitors of Botulinum neurotoxin A light chain protease. multiplex microsphere protease substrate cleavage, flow cytometry. inhibition, % at 10 µM. actives 0.17% (n = 360,000). AID 588499; note: plate controls were buffer without enzyme for full effect and enzyme alone for no effect
BH1578 lux ind – inducers of Vibrio cholerae quorum light production without autoinducers. actives 0.16% (n = 350,000). activation, % at 18.7 µM. V. cholerae BH1578 lux reporter, luminescence, 6 h; in the data active = activation mostly above about 9.7%, no sharp cut-off; inconclusive = no clear call, values can overlap the other calls; inactive = mostly below about 3.7%
Numbers without * were called inactive; i = inactive; ? = inconclusive. A selection: hits, their analogues and other compounds. The true share with any hit is near 3.5%. Cut-off read from the data, not from the text of the source, unless noted: active = inhibition above about 30%; inconclusive = no clear call, values can overlap the other calls; inactive = below that.

SMILES	Bead autofluor	Anthrax LF prot	BoNT-F LC inh	BoNT A protease	BH1578 lux ind
CC(C)(O)C#Cc1ccc(C(=O)NC2CCCCC2)s1	3723	0	-6	-2	-1
O=C(N/C(=C\c1ccco1)C(=O)N1CCCC1CO)c1ccccc1 (stereo unspecified)	6178	2	-2	0	i
O=C(CSc1nnnn1-c1ccccc1)N1CCc2ccccc21	9943	-2	-3	0	i
COc1ccc2[nH]c3c(c2c1)CCNC3(C)CCc1ccc(Cl)nc1 (stereo unspecified)	3939	-5	-11	-3	2
C/C(CC(=O)Nc1ccccn1)=N\NC(=O)Cc1cccc2ccccc12	23733*	0	-3	?	i
CCOC(=O)CNC(=S)N(CCCN1CCN(C)CC1)Cc1cccs1	2924	14	0	0	-1
O=C(C[n+]1ccccc1)Nc1ccccc1C(F)(F)F	3729	0	?	?	i
Cc1ccc([N+](=O)[O-])cc1S(=O)(=O)Nc1cccc(S(=O)(=O)NC2=NCCC2)c1	3712	0	2	0	-3
c1ccc(CSc2ncnc3c2oc2ccccc23)cc1	4629	-4	-27	0	0
CCOC(=O)/C(=N\Nc1ccccc1)S(=O)(=O)c1ccccc1	23295*	-7	-3	-1	0
Cc1cccc(C)c1OCc1nnc(SCC(=O)NCCc2ccccc2)o1	23122*	-2	-6	?	-2
C=CCNC(=O)c1ccc(-n2cccc2)cc1	2343	-2	1	0	0
Cc1ccc(C(=O)N2CCN(c3ccc(NC(=S)NC(=O)Cc4ccccc4)cc3)CC2)cc1	22933*	-3	-4	1	i
CCCCC(=O)NC(=S)Nc1cccc(C(=O)O)c1	3963	-2	2	1	i
Cn1cnnc1Sc1nc([N+](=O)[O-])nn1C	2226	1	-1	0	-3
O=c1cc(O)c2c(=O)n(-c3ccccc3)c3ccccc3c2o1	4355	2	10	1	i
Cc1ccc(NC(=O)CSc2nc3ccccc3c(=O)n2CCCC(=O)N2CCCC2)cc1	22956*	-3	-3	-1	-5
O=C(NCCS(=O)(=O)N1CCCCCC1)c1ccc(F)cc1	5880	-4	5	5	i
CCOC(=O)c1cc(C(=O)Nc2ccc(C)c(F)c2)nn1C	21479*	-2	-6	-3	-1
Cc1cc(NC(=O)COC(=O)c2ccc(C)c(C)c2)no1	4081	-10	-5	0	-1
Cn1cccc1-c1nc2ccc(NC(=O)c3ccc([N+](=O)[O-])cc3)cc2[nH]1	19889*	-4	-12	1	0
O=C(Nc1cccc(Cl)c1)c1csc(-c2ccccc2)n1	11878	5	-12	-3	0
COC(=O)[C@@H](NC(=O)NCCC1=CCCCC1)C(C)C	4832	-18	?	?	1
Clc1ccc(Cn2c(-c3cccnc3Cl)nc3ccccc32)c(Cl)c1	21985*	-1	2	?	i
COCCNS(=O)(=O)c1ccc(-c2ccc(C)cc2)cc1	11333	-8	-18	-1	i
SMILES	Bead autofluor	Anthrax LF prot	BoNT-F LC inh	BoNT A protease	BH1578 lux ind
O=C(CCN1C(=O)/C(=C/c2ccccc2)SC1=S)NNC(=O)c1cccnc1	2471	-1	2	0	0
CC(C)c1ccc(-c2noc(C3CCCN(C(=O)c4ccc(F)cc4F)C3)n2)cc1 (stereo unspecified)	22538*	-9	-5	0	3
CCOC(=O)N1CCN(C(=O)CCCn2c(=S)[nH]c3ccc(Br)cc3c2=O)CC1	20951*	0	-3	?	2
COc1cccc(OC)c1-c1nn2c(-c3ccco3)nnc2s1	20967*	0	-5	-4	5
O=C(Nc1ncc2c(n1)-c1ccccc1CC2)c1cccs1	4758	-2	-6	0	0
Cc1ccc(NC(=O)CSc2ncn(-c3ccccc3)n2)cc1C	15505	2	2	3	-3
N#CC1(NC(=O)CSc2nnc(-c3ccccc3F)o2)CCCCC1	5875	-2	-7	-2	i
Nc1nn(S(=O)(=O)c2ccccc2)cc1-c1cccc([N+](=O)[O-])c1	4249	-10	5	0	i
O=C(Nc1ccc(Br)cc1)c1cccnc1N1CCCCC1	21086*	-8	5	8	0
COc1cc(/C=C/C=C2/CC/C(=C/C=C/c3ccc(O)c(OC)c3)C2=O)ccc1O	3836	34*	-4	39*	i

Bioassay records from PubChem BioAssay.
